For orientation: viability means a read-out of living cells in per cent, often relative to untreated cells. One may read the inhibition as the relative decrease from the control value, in per cent.

Records with an inconclusive call do not appear. Active and inactive are the calls of the source.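 How the source made its calls, unless noted: active means inhibition over a set limit, the all-compound mean plus 3 SD, in both replicate runs; inconclusive means over that limit in just one replicate run; inactive means at or under that limit in both runs.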

Experiment [1] in a line: Her2 expression decrease, cell viability multiplex – SKBR3 breast tumor cells, AlphaScreen, ATP viability, primary screen (AID 461;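 active means Her2 level under about 52% in both replicate screens, with viability over 70% of control, limit read from the data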;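 on Her2 level: lower value means less Her2 protein in the cells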;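 on viability: percent of carrier control wells set as 100% viability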). Particulars: SKBR3 Her2 protein level, 18-24 h, measured here: SKBR3 viability, ATP luminescence, at 10 µM. (In general: Bead proximity is the source of the signal in Alpha formats.)
The target in experiment [2] is Receptor tyrosine-protein kinase erbB-2 (Homo sapiens) (UniProt P04626). The description is as above. The settings on record: 18-24 h, at 10 µM, stronger effect = lower value.
A short description of experiment [3]: reduced viability of SK-BR-3 breast cancer cells – cell-based, 24 h, human, pilot screen (AID 572;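 active means viability at or below 10% of carrier control in both of two separate runs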;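 further: compound exposure lasted between 18 and 24 h rather than exactly 24 h; 100% = carrier-treated control wells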). Particulars: SK-BR-3 viability, CellTiter-Glo luminescence, at 10 µM, stronger effect = lower value. For orientation: ATP-based viability assays read luminescence as a measure of living cells.
Experiment [4] is described as follows: HUVEC growth inhibition – cell-based, human, primary screen (AID 575;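 active means viability at or below 30% in both replicate assays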;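 further: 100% = median of untreated cell wells with 0.1% DMSO on each plate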). Particulars: HUVEC proliferation, CellTiter-Glo luminescence, 72 h; at 10 µM; stronger effect = lower value.
Experiment [5] in a line: H69AR cell proliferation blockers – human, duplicate replicates, primary screen (AID 580;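 active means viability at or under a set limit in both replicates, limit being median viability minus 3 SD, cut at about 48% in these data, passing the limit was not always enough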;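 further: 100% = mean luminescence of untreated wells and 0% = no signal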). Particulars: H69AR lung tumor cells viability, ATP luminescence, 72 h; at 10 µM; stronger effect = lower value.
The nature of experiment [6]: MRP1 drug-resistance reversers in H69AR cells – cell-based, doxorubicin co-treatment, pilot screen (AID 601;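 active means viability loss from added drug above about 55%, and viability with drug at most 40%, in both replicates, limit read from the data, passing the limit was not always enough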). The settings on record: CellTiter-Glo, 72 h, at 10 µM; for differential viability (reversal): stronger effect = higher value.
Experiment [7] can be described thus: yeast transport mutant growth inhibition pilot in 384-well plates, post-Golgi transport modulator project (AID 636; in the data active means inhibition above about 31%). The settings on record: absorbance 615 nm, about 18 h, stronger effect = higher value.
A short description of experiment [8]: growth suppression of yeast trafficking mutant, preliminary HTS, modulators of trafficking downstream of Golgi apparatus project, 1536-format plate, OD 615 nm (AID 637; in the data active means inhibition above about 30%). Particulars: yeast transport mutant growth, absorbance 615 nm, 18 h; stronger effect = higher value.
Experiment [9] in a line: S. cerevisiae growth inhibition in permissive medium (OD615), pilot counter-assay for S. cerevisiae lifespan shortening project, permissive growth control (AID 705;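 active means growth inhibition above 25% in both replicates, a cutoff set 3 SD above the mean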). Particulars: OD615, 24 h, at 10 µM, stronger effect = higher value.
Experiment [10] is described as follows: S. cerevisiae growth inhibition in restrictive medium, OD615, pilot screen, restrictive growth control, yeast lifespan reduction project (AID 706;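 active means growth inhibition above a set limit, 3 SD over mean compound inhibition, in both replicates, cut at about 43% in these data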;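 further: modified DeaD lifespan yeast strain shifted to restrictive glucose medium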). The settings on record: OD615, 48 h, at 10 µM, stronger effect = higher value.
Experiment [11] can be described thus: doxorubicin toxicity protection in MRP-1 cells – H69AR cells, CellTiter-Glo, duplicate, MRP-1 activator project, pilot screen (AID 807;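 active means viability increase at or above a cutoff of the median across tested compounds plus 3 SD, cut at about 8.5% in these data, passing the limit was not always enough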;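 further: compound pretreatment 18-22 h then 72 h combined with doxorubicin; 0% = doxorubicin alone and 100% = vehicle without doxorubicin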). The settings on record: H69AR viability with doxorubicin, CellTiter-Glo luminescence; at 10 µM; stronger effect = higher value.
Experiment [12] is described as follows: viability of HCT116 without oncogenic beta-catenin – human colon tumor cells, pilot screen (AID 823;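 active means cell viability at or below a set limit in both duplicate runs, the limit being the all-compound median minus 4 SD, cut at about 23% in these data, passing the limit was not always enough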;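 further: 0% = wells killed by 20 µM Hyamine and 100% = untreated DMSO cell wells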). Particulars: HCT116 beta-catenin knockout viability, CellTiter-Glo, 60 h; at 10 µM; stronger effect = lower value.
Experiment [13] can be described thus: viability of PTEN-null HCT116 cells – cell-based, HCT116 clonal line, CellTiter-Glo, pilot screen (AID 824;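 active means viability at or below 27.92% in each of two runs, the all-compound median minus 4 SD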;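 further: 0% = 20 µM Hyamine control and 100% = vehicle cell control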). The settings on record: HCT116 PTEN-deleted viability, 60 h, at 10 µM, stronger effect = lower value.
The nature of experiment [14]: RAM pathway blockade in budding yeast – dse1pr::URA3 reporter, 5-FOA selection, pilot screen (AID 869).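 Further: 0% = DMSO wells with no growth and 100% = 10 µM 1-NA-PP1 with full growth; RAM network block rescues cells from 5-FOA so hits raise OD615 growth.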 Particulars: S. cerevisiae dse1pr::URA3 5-FOA growth, OD615, 2 d; at 10 µM; stronger effect = higher value; strain carries analog-sensitive mutant Cbk1 kinase.
A short description of experiment [15]: RAM signaling pathway blockade in yeast – S. cerevisiae, Pdr1DBD-CYC8 efflux-inhibited sensitized strain, primary screen (AID 1298;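 active means RAM network inhibition above 8.4% in each of two replicates, 3 SD over the compound average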;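 further: 0% = DMSO untreated cells without growth and 100% = 10 µM 1-NA-PP1 full growth; higher means more yeast growth rescued from 5-FOA killing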). The settings on record: S. cerevisiae cbk1-as DSE1-URA3 strain, 5-FOA growth OD615, 2 d; at 50 µM; stronger effect = higher value.
[16] abbreviates: H69AR cells + 2 uM doxorubicin, measured here: viability with 2 uM doxorubicin, stronger effect = lower value.
[17] abbreviates: H69AR cells, compound alone cytotoxicity.

Sequence of Receptor tyrosine-protein kinase erbB-2 (Homo sapiens) (P04626 whole entry, looked up): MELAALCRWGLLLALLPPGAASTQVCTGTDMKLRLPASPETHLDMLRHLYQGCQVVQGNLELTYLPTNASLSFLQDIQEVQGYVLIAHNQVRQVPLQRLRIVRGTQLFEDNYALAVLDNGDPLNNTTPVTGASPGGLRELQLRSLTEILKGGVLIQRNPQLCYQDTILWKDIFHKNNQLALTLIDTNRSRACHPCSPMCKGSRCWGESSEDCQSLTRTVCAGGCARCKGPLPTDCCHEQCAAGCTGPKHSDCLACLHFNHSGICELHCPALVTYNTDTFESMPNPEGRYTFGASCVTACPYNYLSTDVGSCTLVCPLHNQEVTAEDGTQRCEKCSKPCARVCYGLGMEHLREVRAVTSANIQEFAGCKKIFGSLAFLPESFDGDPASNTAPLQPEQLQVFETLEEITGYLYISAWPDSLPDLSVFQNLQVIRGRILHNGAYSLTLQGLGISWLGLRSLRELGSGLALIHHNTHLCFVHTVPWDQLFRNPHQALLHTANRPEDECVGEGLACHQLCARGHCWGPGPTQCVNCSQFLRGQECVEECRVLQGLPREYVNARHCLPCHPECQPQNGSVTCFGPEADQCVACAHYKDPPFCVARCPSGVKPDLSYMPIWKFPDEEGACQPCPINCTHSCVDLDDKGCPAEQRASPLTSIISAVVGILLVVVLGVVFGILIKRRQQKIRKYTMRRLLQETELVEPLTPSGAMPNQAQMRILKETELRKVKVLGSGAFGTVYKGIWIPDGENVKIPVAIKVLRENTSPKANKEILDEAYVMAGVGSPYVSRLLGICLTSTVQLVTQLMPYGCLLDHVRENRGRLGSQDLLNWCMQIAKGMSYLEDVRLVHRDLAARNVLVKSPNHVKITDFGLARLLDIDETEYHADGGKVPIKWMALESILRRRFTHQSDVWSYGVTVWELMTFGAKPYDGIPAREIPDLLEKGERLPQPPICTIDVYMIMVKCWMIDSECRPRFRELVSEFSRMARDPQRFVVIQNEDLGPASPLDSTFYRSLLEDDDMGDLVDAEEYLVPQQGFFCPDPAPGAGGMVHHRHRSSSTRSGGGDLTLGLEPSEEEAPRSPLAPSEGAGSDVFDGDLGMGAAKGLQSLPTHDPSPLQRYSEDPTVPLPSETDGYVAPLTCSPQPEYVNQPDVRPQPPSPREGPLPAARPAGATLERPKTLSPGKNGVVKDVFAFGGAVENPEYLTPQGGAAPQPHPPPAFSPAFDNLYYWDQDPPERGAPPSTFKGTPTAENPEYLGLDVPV

Take `Cc1ccc(-c2nc3cc(NC(=O)C(C)C)ccc3o2)cc1`: the viability was 87% in [1]; 87% (inactive) in experiment [3]; 73.5% (inactive) in experiment [4]; 82.4% (inactive) in experiment [5]; 83.6% in experiment [6] (setting [16]); 82.4% in experiment [6] (setting [17]). Moreover, the viability was 82.6% (inactive) in [12] and 73.5% (inactive) in experiment [13]. Moreover, the Her2 level in [2] was 112% (inactive). In addition, the differential viability (reversal) in experiment [6] (H69AR cells + 2 uM doxorubicin) was -1.22% (inactive). Further, the inhibition in [7] is -1.92% (inactive); in experiment [8] it was -10.3% (inactive); in experiment [14], 3.04% (inactive). Further, the growth inhibition in experiment [9] is -11.2% (inactive); in [10], -21.9% (inactive). Also, the viability increase in experiment [11] was -5.7% (inactive). Besides, the RAM network inhibition in [15] is 5.12% (inactive).

As for `COc1ccc(-c2nc3c(c(SCC(=O)N4CCOCC4)n2)COC(C)(C)C3)cc1`, the viability in [1] was 111%; in [3] it was 111% (inactive); in experiment [4], 85.5% (inactive); in [5], 89.2% (inactive); in experiment [6] (setting [16]), 92.1%; in [6] (setting [17]), 89.2%. For the same molecule, the viability in [12] is 101% (inactive); in experiment [13] it was 103% (inactive). Further, the Her2 level in experiment [2] is 113% (inactive). The differential viability (reversal) in [6] (H69AR cells + 2 uM doxorubicin) was -2.95% (inactive). Moreover, the inhibition in [7] was -2% (inactive); in experiment [8], 13.8% (inactive); in experiment [14], 0.94% (inactive). Moreover, the growth inhibition was 2.8% (inactive) in experiment [9] and -4.27% (inactive) in experiment [10]. For the same molecule, the viability increase in experiment [11] is -1.69% (inactive). The RAM network inhibition in [15] was 2.02% (inactive).

As for `Nc1nc(N2CCCCC2)nc(N(c2ccccc2)c2ccccc2)n1`, the viability in experiment [1] was 107%; in experiment [3] it was 107% (inactive); in [4], 69.3% (inactive); in experiment [5], 70.6% (inactive); in experiment [6] (setting [16]) it was 75%; in experiment [6] (setting [17]), 70.6%. In addition, the viability was 89.5% (inactive) in [12] and 87.1% (inactive) in experiment [13]. Moreover, the Her2 level in experiment [2] was 104% (inactive). In addition, the differential viability (reversal) in experiment [6] (H69AR cells + 2 uM doxorubicin) is -4.36% (inactive). The inhibition is -5.2% (inactive) in experiment [7], -2.33% (inactive) in experiment [8] and 0.36% (inactive) in experiment [14]. Besides, the growth inhibition in [9] is -12.8% (inactive); in experiment [10], 8% (inactive). Further, in experiment [11], the viability increase is -1.3% (inactive). Further, the RAM network inhibition in experiment [15] was 1.36% (inactive).

Consider `Cc1ccc2cc(CCNC(=O)C(C)C)c(=O)[nH]c2c1C`, for which the viability was 87.5% in experiment [1]; 87.5% (inactive) in [3]; 99.4% (inactive) in experiment [4]; 99% (inactive) in experiment [5]; 92.3% in experiment [6] (setting [16]); 99% in experiment [6] (setting [17]). In addition, the viability in experiment [12] is 105% (inactive); in experiment [13] it was 99.1% (inactive). Besides, the Her2 level in [2] was 102% (inactive). Also, the differential viability (reversal) in experiment [6] (H69AR cells + 2 uM doxorubicin) was 6.72% (inactive). The inhibition was -4.8% (inactive) in experiment [7], -1% (inactive) in experiment [8] and 1.52% (inactive) in [14]. The growth inhibition was -15.2% (inactive) in experiment [9] and -19.7% (inactive) in [10]. Besides, the viability increase in [11] was -0.61% (inactive). Also, the RAM network inhibition in experiment [15] is 6.36% (inactive).

For `CNC(=O)c1ccccc1NC(=O)c1c(O)c2c([nH]c1=O)CCCC2`, the viability in experiment [1] was 112%; in [3], 112% (inactive); in [4], 98.9% (inactive); in experiment [5], 109% (inactive); in [6] (setting [16]) it was 99.9%; in experiment [6] (setting [17]), 109%. For the same molecule, the viability was 88.9% (inactive) in [12] and 94.5% (inactive) in experiment [13]. For the same molecule, in [2], the Her2 level was 79% (inactive). Besides, the differential viability (reversal) in experiment [6] (H69AR cells + 2 uM doxorubicin) was 8.66% (inactive). Besides, the inhibition in experiment [7] was -1.71% (inactive); in experiment [8] it was 0.48% (inactive); in experiment [14] it was 1.7% (inactive). In addition, the growth inhibition in [9] was -17.1% (inactive); in experiment [10], -10.1% (inactive). The viability increase in experiment [11] was -2.56% (inactive). Besides, the RAM network inhibition in experiment [15] was 3.36% (inactive).

For the origin of these results see PubChem BioAssay.
